Assay results from PubChem BioAssay (Tox21).
Inconclusive results are not listed. The source made the active and inactive calls. The call rests on the fitted dose curve.

Each compound was assayed against 5-hydroxytryptamine receptor 2A (Homo sapiens) (UniProt P28223) (assay: 5-hydroxytryptamine receptor 2A (HTR2A) small molecule agonists, cell-based qHTS assay (AID 1963587; further: nearly all actives have a fitted effect of over 30% in size)). Conditions: HTR2A-CHO cells, calcium flux fluorescence, agonist mode; series mostly up to 76.8 µM; activation: at the top concentration.
Description: National Center for Advancing Translational Sciences [NCATS]
Division of Preclinical Innovation [DPI]
U.S. Environmental Protection Agency [EPA]
National Institutes of Environmental Health Sciences [NIEHS]
National Toxicology Program [NTP]
U.S. Food and Drug Administration [FDA]
The HTR2A receptor is a subtype of the 5-HT2 receptor that belongs to the serotonin receptor family and is a G protein-coupled receptor (GPCR). The HTR2A-CHO cell line stably expressing human 5-hydroxytryptamine receptor 2A (HTR2A) can be used for screening agonists of interactions between 5-HT2 and its ligands. The HTR2A-CHO calcium flux assay is a homogeneous fluorescence-based assay for detecting the intracellular calcium level using FDSS kinetic plate reader system.
HTR2A-CHO cells were dispensed at 2000 cells/3uL/well in 1536-well black-clear bottom plates using a Multidrop Dispenser. After the assay plates were incubated at a 37 C/5% CO2 incubator for 18 h, 3 uL of Dye Loading Buffer was transferred to the assay plate by a Flying Reagent Dispenser. The assay plates were incubated at 37 C for 1h. For agonist mode, 23 nL of compounds dissolved in DMSO, positive controls or DMSO only was transferred to the assay plate by a pin tool. The fluorescence intensity in the plates was measured using FDSS 7000EX kinetic plate reader for 2 min at 1 sec intervals.
On the % scale 0 is the no-effect control and ±100 the full control effect; potency means the concentration at half of the fitted maximal effect.

Sequence of 5-hydroxytryptamine receptor 2A (Homo sapiens) (P28223 whole entry, looked up): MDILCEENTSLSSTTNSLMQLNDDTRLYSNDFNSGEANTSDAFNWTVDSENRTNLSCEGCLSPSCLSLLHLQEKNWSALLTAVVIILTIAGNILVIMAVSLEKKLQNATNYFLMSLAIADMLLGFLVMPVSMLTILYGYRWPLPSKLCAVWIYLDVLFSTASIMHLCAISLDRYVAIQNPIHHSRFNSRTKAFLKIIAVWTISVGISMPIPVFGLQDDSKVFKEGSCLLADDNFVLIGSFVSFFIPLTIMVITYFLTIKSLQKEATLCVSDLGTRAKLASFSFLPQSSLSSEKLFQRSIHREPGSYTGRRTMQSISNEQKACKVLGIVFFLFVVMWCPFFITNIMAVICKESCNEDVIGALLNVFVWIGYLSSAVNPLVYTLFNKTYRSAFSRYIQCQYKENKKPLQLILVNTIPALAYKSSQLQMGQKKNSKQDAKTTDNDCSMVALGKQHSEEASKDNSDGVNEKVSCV

Compound	activation	Potency
CCOC(=O)NC(O)C(Cl)(Cl)Cl (stereo not given)	-0.349% [at 35.6 µM] (inactive)	
C/C=C/C=O	0.42% (inactive)	
O=C1c2ccccc2C(=O)C1C(=O)C(c1ccccc1)c1ccc(Cl)cc1 (stereo not given)		49 µM (active)
CCCN(CCC)c1c([N+](=O)[O-])cc(C(F)(F)F)cc1[N+](=O)[O-]		inactive
CNC(=O)Oc1ccc(N(C)C)c(C)c1	0.173% (inactive)	
COCc1cnc(C2=NC(C)(C(C)C)C(=O)N2)c(C(=O)O)c1 (stereo not given)	-0.881% (inactive)	
CNC(=O)Oc1cc(C)c(SC)c(C)c1	-4.12% (inactive)	
C[C@H]1CC[C@@H]2[C@@H](C)[C@H]3[C@H](C[C@H]4[C@@H]5CC=C6CC(O[C@@H]7O[C@H](CO)[C@H](O)[C@H](O[C@@H]8O[C@H](CO)[C@@H](O)[C@H](O)[C@H]8O)[C@H]7O[C@H]7O[C@@H](C)[C@H](O)[C@@H](O)[C@H]7O)CC[C@]6(C)[C@H]5CC[C@]34C)N2C1 (stereo not given in full)		63.7 µM (active)
O=[N+]([O-])c1c(Cl)c(Cl)cc(Cl)c1Cl	-4.04% (inactive)	
CCCCOC(=O)[C@@H](C)Oc1ccc(Oc2ccc(C#N)cc2F)cc1	-0.17% (inactive)	
CCCCCCCCP(=O)(O)O	-4.79% (inactive)	
C[N+]1(C)[C@@H]2CC[C@H]1CC(OC(=O)C(CO)c1ccccc1)C2 (stereo not given in full)	-0.333% [at 35.6 µM] (inactive)	
OC(c1ccc(Cl)cc1)(c1ccc(Cl)cc1)C(Cl)(Cl)Cl	14.1% (inactive)	
CCc1nn(C)c(C(=O)NCc2ccc(C(C)(C)C)cc2)c1Cl	3.36% (inactive)	
CCc1ccccc1N	-1.55% (inactive)	
CCOc1nc(C(Cl)(Cl)Cl)ns1	-1.32% (inactive)	
CC(Cc1ccccc1)NCCCCl (stereo not given)	17.3% [at 35.6 µM] (inactive)	
CCOC1Oc2ccc(OS(C)(=O)=O)cc2C1(C)C (stereo not given)	-2.48% (inactive)	
CCC[N+](CCC)(CCC)CCC	-1.36% (inactive)	
CC(C)=CC1C(C(=O)OCc2coc(Cc3ccccc3)c2)C1(C)C (stereo not given)		inactive

Compound	activation	Potency
CC[N+]1(C)CCCC(OC(=O)C(O)(c2ccccc2)c2ccccc2)C1 (stereo not given)	2.75% [at 35.6 µM] (inactive)	
ClCCCCl	0.0912% (inactive)	
C=C(C)[C@H]1CN[C@H](C(=O)O)[C@H]1CC(=O)O	-1.64% [at 35.6 µM] (inactive)	
CC1=C(C(=O)Nc2ccccc2)S(=O)(=O)CCO1	-1.2% (inactive)	
O=C1CN2CCOC2(c2ccccc2Cl)c2cc(Cl)ccc2N1 (stereo not given)	13.7% [at 35.6 µM] (inactive)	
Clc1ccc(CCC(Cn2ccnc2)Sc2c(Cl)cccc2Cl)cc1 (stereo not given)	-0.0181% [at 35.6 µM] (inactive)	
O=[N+]([O-])c1c2ccccc2cc2ccccc12	-8.65% (inactive)	
O=[N+]([O-])c1cc(C(F)(F)F)c(Cl)c([N+](=O)[O-])c1Cl	-14.6% (inactive)	
CCCCCCCCBr	-0.0355% (inactive)	
ClCCCN1CCN(c2cccc(Cl)c2)CC1	21.4% [at 35.6 µM] (inactive)	
C=CC(=O)N(C)C	-2.21% (inactive)	
CN1COCN(Cc2cnc(Cl)s2)/C1=N\[N+](=O)[O-]	11.3% (inactive)	
CC(=O)OC1(c2ccccc2)CCN(CCc2ccccc2)CC1	-11.9% (inactive)	
COC1=CC(=O)O[C@@H](CCc2ccccc2)C1	7.34% (inactive)	
Oc1ccc(C2(c3ccc(O)cc3)c3ccccc3-c3ccccc32)cc1	15.1% (inactive)	
O=C(CBr)c1ccccc1	-4.55% (inactive)	
CCOC(=O)CC(=O)CCl	-1.64% (inactive)	
Cn1[nH]nnc1=S	-1.7% (inactive)	
C[C@]12C=CC(=O)C=C1CC[C@@H]1[C@@H]2CC[C@@]2(C)[C@H]1CC[C@]2(C)O	7.7% [at 35.6 µM] (inactive)	
C1CCNCC1	0.18% (inactive)	
